Drawing on PubChem BioAssay, this text covers composite z-score and z-score for 16 molecules.

Experiment [1] deals with Plasmodium falciparum Sir2 (PF13_0152, Sir2A). In words: Plasmodium falciparum Sir2A binding compounds – biochemical, small-molecule microarray, 635 nm fluorescence, primary screen (AID 1098).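 Also: score merges spot fluorescence intensity with its signal-to-noise ratio.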 As to conditions: fluorescence 635 nm, higher = more signal.
The nature of experiment [2]: probe aDKK1 binding to arrayed compounds – biochemical, biotinylated probe, 635/667 nm fluorescence, primary screen (AID 1099).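 Also: score merges 667nm spot fluorescence with signal to noise across triplicate slides; reference of the scale not given here.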 To be noted: small-molecule microarray, higher = more signal.
Experiment [3] is described as follows: probe aCHRDL2 binding to arrayed compounds – biochemical, biotinylated probe, 635/667 nm fluorescence, primary screen (AID 1100). As to conditions: small-molecule microarray, higher = more signal.
The nature of experiment [4]: change in splice reporter luminescence, either direction, cell-based, HEK293, spliceosome inhibition project, primary screen (AID 1101).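 Also: HEK293 cells carrying a splicing-competent luciferase reporter gene; test concentration not given here.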 To be noted: HEK293 splicing luciferase reporter, 24 h, higher = more signal, called active from +8 up or from −8 down.
In experiment [5] the target is Fibroblast growth factor 10 (Homo sapiens) (UniProt O15520). Kind of experiment: compounds binding fibroblast growth factor 10 – biochemical, small-molecule microarray, 635 nm fluorescence, primary screen (AID 1102). As to conditions: FGF10 binding, fluorescence 635 nm, higher = more signal.
Experiment [6] has as its system glycogen synthase kinase-3 (GSK3A per assay name; protocol says GSK3B). Kind of experiment: compounds binding glycogen synthase kinase-3 – biochemical, small-molecule microarray, 635 nm fluorescence, GSK3A, primary screen (AID 1103). Also: the record names both GSK3A and GSK3B. As to conditions: fluorescence 635 nm, higher = more signal.
For experiment [7], the target named is Epidermal growth factor receptor (Homo sapiens) (UniProt P00533). In words: compounds binding epidermal growth factor receptor – biochemical, small-molecule microarray, 635 nm fluorescence, primary screen (AID 1104).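 Also: score merges 667 nm emission intensity with spot signal to noise over triplicate slides.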 To be noted: EGFR binding, higher = more signal.
For experiment [8], the target named is Follistatin-related protein 3 (Homo sapiens) (UniProt O95633). Kind of experiment: compounds binding follistatin-related protein 3 – biochemical, small-molecule microarray, 635 nm fluorescence, primary screen (AID 1105).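 Also: score merges emission near 667 nm and signal to noise per printed spot across three slides.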 As to conditions: FSTL3 binding, higher = more signal.
In experiment [9] the target is Dickkopf-related protein 1 (Homo sapiens) (UniProt O94907). In words: small molecules binding DKK1 protein – biochemical, small-molecule microarray, 635 nm fluorescence scan, primary screen (AID 1106).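 Also: score merges emission near 667 nm with signal to noise over three replicate slides.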 To be noted: higher = more signal.
The test system of experiment [10] is Inhibin beta A chain (activin A). In words: small molecules binding activin A – biochemical, small-molecule microarray, 635 nm fluorescence scan, primary screen (AID 1107).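 Also: mouse activin A protein probed at 4.33 µg/mL on printed slides; score merges bound-protein fluorescence near 667 nm with spot signal-to-noise.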 As to conditions: INHBA, higher = more signal.

SMILES strings stand for the structures. Calls of active or inactive are those of the source.

Sequence of Fibroblast growth factor 10 (Homo sapiens) (O15520 whole entry, looked up): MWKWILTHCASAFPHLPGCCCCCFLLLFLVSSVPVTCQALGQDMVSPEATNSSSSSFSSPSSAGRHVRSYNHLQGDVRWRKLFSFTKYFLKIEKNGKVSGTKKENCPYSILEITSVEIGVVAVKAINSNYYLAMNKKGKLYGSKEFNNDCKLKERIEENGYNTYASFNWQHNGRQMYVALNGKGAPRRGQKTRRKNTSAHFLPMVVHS
Sequence of Dickkopf-related protein 1 (Homo sapiens) (O94907 whole entry, looked up): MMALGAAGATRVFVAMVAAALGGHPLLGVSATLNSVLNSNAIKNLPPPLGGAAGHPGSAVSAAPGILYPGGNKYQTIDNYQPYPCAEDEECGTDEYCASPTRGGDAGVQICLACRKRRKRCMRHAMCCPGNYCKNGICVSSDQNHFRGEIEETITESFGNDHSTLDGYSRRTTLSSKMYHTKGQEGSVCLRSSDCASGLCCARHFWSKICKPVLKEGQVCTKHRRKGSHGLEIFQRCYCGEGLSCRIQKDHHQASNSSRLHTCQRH
Sequence of Follistatin-related protein 3 (Homo sapiens) (O95633 whole entry, looked up): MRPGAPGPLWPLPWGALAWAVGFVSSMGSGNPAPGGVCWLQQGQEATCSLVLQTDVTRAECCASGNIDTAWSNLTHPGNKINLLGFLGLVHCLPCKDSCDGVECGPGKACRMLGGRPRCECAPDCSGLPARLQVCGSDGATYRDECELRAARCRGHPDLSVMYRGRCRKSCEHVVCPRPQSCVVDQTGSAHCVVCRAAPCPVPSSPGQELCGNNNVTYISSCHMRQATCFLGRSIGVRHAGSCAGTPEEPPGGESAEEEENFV
Sequence of Epidermal growth factor receptor (Homo sapiens) (P00533 whole entry, looked up): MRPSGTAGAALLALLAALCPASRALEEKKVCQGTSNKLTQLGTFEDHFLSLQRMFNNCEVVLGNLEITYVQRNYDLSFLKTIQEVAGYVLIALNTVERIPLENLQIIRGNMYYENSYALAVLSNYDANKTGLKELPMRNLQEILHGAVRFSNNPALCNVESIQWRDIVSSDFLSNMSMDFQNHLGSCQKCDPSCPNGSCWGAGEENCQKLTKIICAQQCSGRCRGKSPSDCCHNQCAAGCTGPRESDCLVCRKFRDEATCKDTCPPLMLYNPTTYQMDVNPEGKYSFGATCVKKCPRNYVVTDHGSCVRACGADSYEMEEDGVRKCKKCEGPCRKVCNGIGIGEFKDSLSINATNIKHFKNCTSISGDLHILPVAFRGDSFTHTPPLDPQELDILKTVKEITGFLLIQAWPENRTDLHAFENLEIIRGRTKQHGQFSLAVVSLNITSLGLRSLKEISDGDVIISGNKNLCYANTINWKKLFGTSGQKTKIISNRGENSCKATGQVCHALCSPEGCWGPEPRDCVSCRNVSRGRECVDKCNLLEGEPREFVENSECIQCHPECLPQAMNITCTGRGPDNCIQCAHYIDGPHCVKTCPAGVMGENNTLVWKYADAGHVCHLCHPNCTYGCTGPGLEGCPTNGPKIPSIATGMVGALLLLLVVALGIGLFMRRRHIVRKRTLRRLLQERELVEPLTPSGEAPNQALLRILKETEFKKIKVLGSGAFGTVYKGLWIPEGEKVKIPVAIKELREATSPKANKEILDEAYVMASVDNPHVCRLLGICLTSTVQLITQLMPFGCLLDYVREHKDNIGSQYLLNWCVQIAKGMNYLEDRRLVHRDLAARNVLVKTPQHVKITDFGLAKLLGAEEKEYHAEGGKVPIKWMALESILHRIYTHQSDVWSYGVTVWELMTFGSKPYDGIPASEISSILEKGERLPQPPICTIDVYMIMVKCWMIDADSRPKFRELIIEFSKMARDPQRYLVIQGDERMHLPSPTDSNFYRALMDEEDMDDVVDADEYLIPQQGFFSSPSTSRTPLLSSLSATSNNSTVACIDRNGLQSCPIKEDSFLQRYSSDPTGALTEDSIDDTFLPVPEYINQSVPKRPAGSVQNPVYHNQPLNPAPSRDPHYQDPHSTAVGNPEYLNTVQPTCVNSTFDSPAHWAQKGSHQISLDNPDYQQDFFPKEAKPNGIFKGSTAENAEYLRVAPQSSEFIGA

`O=C1O[C@@H](c2ccccc2)[C@@H](c2ccccc2)N2[C@@H](c3ccccc3OCCO)[C@]3(C(=O)Nc4ccc(C#CC5=CCCCC5)cc43)[C@@H](C(=O)Nc3nc4ccccc4s3)[C@H]12`: the composite z-score is 1.5 in experiment [1]; 0.0826 in [2]; -0.0401 in [3]; 1.32 in experiment [5]; 1.29 in experiment [6]; 0.463 in experiment [7]. Moreover, the composite z-score is 1.23 in [8], 0.619 in experiment [9] and 0.137 in experiment [10]. In addition, the z-score in experiment [4] is -0.459 (inactive).

For `CC(C)OC(=O)C=C1C[C@@H](c2ccccc2C(F)(F)F)O[C@@H](c2ccccc2C(F)(F)F)O1`, the composite z-score in experiment [1] was 0.192; in [2] it was -0.0017; in experiment [3] it was 0.0563; in experiment [5], 0.417; in experiment [6] it was 0.163; in experiment [7], 0.337. Also, the composite z-score came out at 0.332 in experiment [8], 0.25 in [9] and 0.266 in [10]. Moreover, the z-score in experiment [4] was -0.723 (inactive).

For the molecule `C[C@]1(C(=O)NC2CC2)c2ccccc2C(=O)N(Cc2cc(C(F)(F)F)cc(C(F)(F)F)c2)[C@H]1c1ccc(CO)cc1`, the composite z-score was 1.56 in experiment [1]; 0.757 in experiment [2]; 0.298 in experiment [3]; 0.711 in experiment [5]; 0.948 in experiment [6]; 0.279 in [7]. Further, the composite z-score in experiment [8] was determined as 0.865; in experiment [9], 0.585; in experiment [10] it was 0.592. Moreover, the z-score in [4] is -0.402 (inactive).

As to `COC(=O)[C@@]1(Cc2ccc(F)cc2)[C@H]2c3cc(C(=O)N4CCCC4)n(Cc4cc(C)n(C)n4)c3C[C@H]2CN1C(=O)c1ccccc1`, the composite z-score is 0.89 in [1]; 1.01 in experiment [2]; 1.4 in experiment [3]; 0.533 in experiment [5]; 0.775 in experiment [6]; -0.144 in [7]. Also, the figures for the composite z-score in [8], in experiment [9] and in experiment [10] were -0.261, -0.449 and 1.28, respectively. In experiment [4], the z-score is -3.14 (inactive).

Consider `CN(C)C(=O)[C@]1(Cc2ccccc2N=[N+]=[N-])N=C(c2ccc(OCCCO)cc2)O[C@@H]1c1ccccc1`, for which the composite z-score worked out at 1.47 in experiment [1]; 0.467 in [2]; 0.787 in experiment [3]; 0.818 in [5]; 1.28 in experiment [6]; 0.0161 in [7]. In addition, the composite z-score was 0.373 in [8], -0.121 in experiment [9] and 0.545 in experiment [10]. In experiment [4], the z-score is -1.17 (inactive).

As to `CCCCc1cn(C[C@H](Cc2ccccc2)NC(=O)N[C@H](CO)CCc2oc(C(C)=O)c(C(=O)OC)c2C(=O)OC)nn1`, the composite z-score is 0.595 in experiment [1]; -0.164 in experiment [2]; -0.22 in experiment [3]; 1.04 in experiment [5]; 1.02 in experiment [6]; 0.717 in experiment [7]. Further, the composite z-score in [8] was 1.4; in experiment [9], 0.485; in experiment [10], -0.0075. Besides, the z-score in [4] is -0.949 (inactive).

`CC(C)[C@@H](CO)NC(=O)[C@H]1[C@@H](c2ccccc2)N(c2ccccc2)O[C@@H]1C`: the composite z-score is 0.008 in [1]; -0.343 in experiment [2]; -0.343 in [3]; -0.123 in [5]; -0.418 in experiment [6]; -0.0881 in [7]. The composite z-score was -0.218 in [8], 0.227 in [9] and 0.197 in experiment [10]. In [4], the z-score is -0.18 (inactive).

Turning to `CO[C@H]1O[C@H](CO)[C@@H](OC(=O)Nc2ccc(Br)cc2)[C@H](OC(=O)c2cc3ccccc3[nH]2)[C@H]1OC(=O)c1cc2ccccc2[nH]1`, the composite z-score was determined as 1.23 in experiment [1]; 0.165 in experiment [2]; 0.24 in experiment [3]; 1.19 in experiment [5]; 1.28 in experiment [6]; 0.408 in experiment [7]. Further, the composite z-score in experiment [8] is 0.579; in experiment [9], 0.0104; in [10], 0.227. In [4], the z-score is -4.44 (inactive).

For the molecule `COCCCN1C(=O)[C@@]2(Cc3ccccc31)c1ccccc1C(=O)N(Cc1ccccc1C(F)(F)F)[C@H]2c1ccc(CO)cc1`, the composite z-score is 1.13 in experiment [1]; -0.106 in [2]; -0.563 in experiment [3]; 0.94 in [5]; 0.561 in [6]; 0.12 in [7]. For the same molecule, the composite z-score in experiment [8] is 0.919; in experiment [9] it was 0.756; in experiment [10] it was 0.915. Besides, in experiment [4], the z-score is 0.498 (inactive).

For `COc1ccc([Si](C)(C)[C@@H]2[C@@H](CC(=O)N3Cc4ccccc4C[C@H]3CO)O[C@]3(C(=O)N(C)c4c(Br)cc(C)cc43)[C@H]2C)cc1`, the composite z-score in experiment [1] was 0.859; in experiment [2], -0.0347; in [3], -0.311; in [5], 1.33; in experiment [6], 0.954; in experiment [7], 0.968. In addition, the composite z-score in experiment [8] worked out at 1.08; in experiment [9], 0.685; in experiment [10] it was 1.13. The z-score in experiment [4] was -2.12 (inactive).

With `COc1ccc(C(O)C2C=CC3C(=O)N(C)C(=O)C3N2N2CCCCC2)c2ccccc12` (stereo not given), the composite z-score in [1] amounted to 1.17; in experiment [2], 0.65; in experiment [3], 0.947; in experiment [5] it was 0.956; in experiment [6], 1.29; in experiment [7] it was 0.344. Besides, the results for the composite z-score in experiment [8], in experiment [9] and in experiment [10] were 1.24, -0.312 and 0.91, respectively. Further, the z-score in experiment [4] is 1.28 (inactive).

For `COC(=O)[C@@]1(Cc2ccc(F)cc2)[C@H]2c3cc(C(=O)N4CCCC4)n(Cc4ccc(C)o4)c3C[C@H]2CN1C(=O)c1ccccc1`, the composite z-score in experiment [1] was determined as 1.55; in [2], 0.72; in experiment [3], 1.02; in experiment [5], 1.08; in [6], 0.899; in [7], 0.0358. Further, the values for the composite z-score in [8], in [9] and in experiment [10] were 0.596, -0.177 and 0.87, respectively. Further, the z-score in experiment [4] was 3.29 (inactive).

Consider `C[C@@]1([C@@H](NC(=O)c2ccccc2)c2ccc(-c3ccccc3)cc2)C[C@H]1C1CCCCC1`, for which the composite z-score was -0.443 in experiment [1]; 1.18 in experiment [2]; 1.26 in [3]; -0.145 in experiment [5]; -0.82 in experiment [6]; -0.573 in [7]. In addition, the composite z-score in [8] is -0.503; in [9], -0.932; in experiment [10], 1.09. In experiment [4], the z-score was 0.665 (inactive).

Take `Cc1ccc(S[C@]2(C(=O)NCCN3CCOCC3)CC(=O)N(Cc3ccccc3)[C@@H]2c2ccc(CO)cc2I)cc1`: the composite z-score was 1.41 in experiment [1]; 0.361 in experiment [2]; 1.11 in [3]; -1.61 in experiment [5]; -1.12 in [6]; -1.72 in experiment [7]. Also, the values for the composite z-score in experiment [8], in experiment [9] and in experiment [10] were -1.24, -1.51 and 0.476, respectively. In experiment [4], the z-score was -1.88 (inactive).

`CCCCCN1CC=CC23O[C@@H]4/C=C\CCCOC(=O)C4[C@H]2C(=O)N(CCCO)[C@@H]3C1=O` (stereo not given in full): the composite z-score in experiment [1] was 0.93; in experiment [2] it was -0.175; in experiment [3], 0.062; in experiment [5] it was 0.0154; in experiment [6], 1.06; in experiment [7] it was -0.346. Also, the composite z-score in [8] was -0.352; in experiment [9], -0.663; in experiment [10] it was 1.41. Besides, the z-score in experiment [4] is 0.308 (inactive).

For `COC(=O)[C@@]1(Cc2ccc(F)cc2)[C@H]2c3cc(C(=O)N(C)C)n(Cc4nc5ccccc5[nH]4)c3C[C@H]2CN1C(=O)c1ccccc1`, the composite z-score is 1.62 in [1]; 0.69 in experiment [2]; 0.969 in experiment [3]; 0.63 in experiment [5]; -0.136 in experiment [6]; 0.314 in experiment [7]. Further, the composite z-score in experiment [8] is 0.296; in experiment [9], -0.419; in [10] it was 0.538. In experiment [4], the z-score was -1.62 (inactive).
